Data taken from PubChem BioAssay AID1159580 (chemical genetic matrix, 2015).
Where “and” joins values, the source holds several entries; their conditions need not be identical. Identical values can stand only once. Among all 5,500 compounds or so, about 2,000 (36%) were called active. Another 18% or so got no clear call; they are omitted. Cut-off read from the data, not from the text of the source: active = normalized growth mostly below about 0.91 (no sharp cut-off); inconclusive = no clear call, values can overlap the other calls; inactive = mostly above about 0.92. Some of the results follow.

Test: chemical genetic growth profiling, strain panel (AID 1159580);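 note: tested at 20 µM; growth read once vehicle control cultures reached saturation at 30 °C; 1 = growth at the plate median or of vehicle wells; lower values mean less growth of the strain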
Details: S. cerevisiae deletion strains, growth OD

Measured: normalized growth

C#C[C@]1(O)CCC2C3CCc4cc(O)ccc4C3CC[C@@]21C (some centres not stated)
active: locus YBR009C, strain hhf1, stronger effect = lower value 0.894 | locus YDL035C, strain GPR1, stronger effect = lower value 0.853 | locus YDR137W, strain rgp1, stronger effect = lower value 0.738 | locus YDR195W, strain ref2 1.25 [resistant] | locus YDR392W, strain spt3, stronger effect = lower value 0.617 | locus YGL078C, strain dbp3, stronger effect = lower value 0.904 | locus YGR252W, strain gcn5, stronger effect = lower value 0.653 | locus YHR013C, strain ard1, stronger effect = lower value 1.17 [resistant]
inactive: locus YAL013W, strain DEP1, stronger effect = lower value 1 | locus YAL021C, strain ccr4, stronger effect = lower value 1.06 | locus YAL026C, strain drs2, stronger effect = lower value 0.951 | locus YAL030W, strain snc1, stronger effect = lower value 1.02 | locus YBL061C, strain skt5, stronger effect = lower value 0.998 | locus YBR021W, strain FUR4, stronger effect = lower value 0.94 | locus YBR023C, strain chs3, stronger effect = lower value 0.996 | locus YBR171W, strain sec66, stronger effect = lower value 1.02 | locus YBR229C, strain ROT2, stronger effect = lower value 1.02 | locus YBR231C, strain swc5, stronger effect = lower value 1 | locus YBR279W, strain paf1, stronger effect = lower value 1 | locus YCL011C, strain gbp2, stronger effect = lower value 1.01 | locus YCL016C, strain dcc1, stronger effect = lower value 0.988 | locus YCL029C, strain bik1, stronger effect = lower value 0.942 | locus YCL061C, strain MRC1, stronger effect = lower value 0.968 | locus YCL069W, strain vba3, stronger effect = lower value 1.02 | locus YCR088W, strain abp1, stronger effect = lower value 1.02 | locus YDL005C, strain med2, stronger effect = lower value 1.04 | locus YDL040C, strain nat1, stronger effect = lower value 1.03 | locus YDL074C, strain BRE1, stronger effect = lower value 0.833 | locus YDL101C, strain DUN1, stronger effect = lower value 0.989 | locus YDL185W, strain tfp1, stronger effect = lower value 1.02 | locus YDL192W, strain arf1, stronger effect = lower value 1.01 | locus YDR001C, strain nth1, stronger effect = lower value 1.04 | locus YDR069C, strain doa4, stronger effect = lower value 0.991 | locus YDR101C, strain arx1, stronger effect = lower value 0.956 | locus YDR159W, strain sac3, stronger effect = lower value 0.908 | locus YDR162C, strain NBP2, stronger effect = lower value 0.843 | locus YDR297W, strain sur2, stronger effect = lower value 1.01 | locus YDR318W, strain mcm21, stronger effect = lower value 0.945 | locus YDR334W, strain swr1, stronger effect = lower value 1.05 | locus YDR335W, strain msn5, stronger effect = lower value 0.959 | locus YDR388W, stronger effect = lower value 1.02 | locus YDR502C, strain sam2, stronger effect = lower value 0.93 | locus YEL003W, strain gim4, stronger effect = lower value 0.938 | locus YEL037C, strain rad23, stronger effect = lower value 1.02 | locus YEL061C, strain CIN8 (second series), stronger effect = lower value 1.03 | locus YEL061C, strain CIN8, stronger effect = lower value 1.04 | locus YER015W, strain faa2, stronger effect = lower value 1.01 | locus YER016W, strain bim1, stronger effect = lower value 0.934 | locus YER110C, stronger effect = lower value 1.03 | locus YER111C, strain swi4, stronger effect = lower value 1.06 | locus YER155C, strain BEM2 (second series), stronger effect = lower value 1.07 | locus YER155C, strain BEM2, stronger effect = lower value 1.06 | locus YER167W, strain BCK2, stronger effect = lower value 1 | locus YFR010W, strain ubp6, stronger effect = lower value 1.01 | locus YGL086W, strain mad1, stronger effect = lower value 0.951 | locus YGL167C, strain pmr1, stronger effect = lower value 1.02 | locus YGL173C, strain kem1, stronger effect = lower value 0.904 | locus YGL227W, strain vid30, stronger effect = lower value 1.05 | locus YGL240W, strain doc1, stronger effect = lower value 0.918 | locus YGL248W, strain PDE1, stronger effect = lower value 0.952 | locus YGL253W, strain hxk2, stronger effect = lower value 0.963 | locus YGR078C, strain PAC10, stronger effect = lower value 0.877 | locus YGR135W, strain pre9, stronger effect = lower value 0.949 | locus YHR027C, strain rpn1, stronger effect = lower value 0.981 | locus YHR030C, strain SLT2, stronger effect = lower value 1.02 and 0.96 | locus YHR079C, strain IRE1 (second series), stronger effect = lower value 0.979 | locus YHR079C, strain IRE1, stronger effect = lower value 0.968 | locus YHR094C, strain hxt1, stronger effect = lower value 1.03 | locus YHR129C, strain ARP1, stronger effect = lower value 0.993 | locus YHR142W, strain chs7, stronger effect = lower value 0.946 | locus YHR200W, strain rpn10, stronger effect = lower value 1.01 | locus YIL066C, strain RNR3, stronger effect = lower value 0.913 | locus YIL073C, strain SPO22, stronger effect = lower value 1.01 | locus YIL125W, strain kgd1, stronger effect = lower value 1 | locus YIR030C, strain dcg1, stronger effect = lower value 0.999 | locus YJL092W, strain hpr5, stronger effect = lower value 1.02 | locus YJL095W, strain BCK1 (second series), stronger effect = lower value 1 | locus YJL095W, strain BCK1, stronger effect = lower value 0.861 and 1 | locus YJL115W, strain asf1, stronger effect = lower value 1.05 | locus YJL129C, strain trk1, stronger effect = lower value 0.946 | locus YJL134W, strain LCB3, stronger effect = lower value 1.03 | locus YJL154C, strain vps35, stronger effect = lower value 1.05 | locus YJL164C, strain tpk1, stronger effect = lower value 0.952 | locus YJL166W, strain qcr8, stronger effect = lower value 0.973 | locus YJL168C, strain set2, stronger effect = lower value 1.02 | locus YJL187C, strain SWE1 (second series), stronger effect = lower value 0.931 | locus YJL187C, strain SWE1, stronger effect = lower value 1.02
